Here are results for 24 sequences from publication PMC11006913.

Numbering of substitutions follows the chain as printed.

Test in all cases: PBM; 200 nM protein, PBS
What all share (details): dsDNA, one strand shown

Assay [1] concerns the target T1, PAX4 (Homo sapiens, UniProt O43316 9-242).
T1 sequence: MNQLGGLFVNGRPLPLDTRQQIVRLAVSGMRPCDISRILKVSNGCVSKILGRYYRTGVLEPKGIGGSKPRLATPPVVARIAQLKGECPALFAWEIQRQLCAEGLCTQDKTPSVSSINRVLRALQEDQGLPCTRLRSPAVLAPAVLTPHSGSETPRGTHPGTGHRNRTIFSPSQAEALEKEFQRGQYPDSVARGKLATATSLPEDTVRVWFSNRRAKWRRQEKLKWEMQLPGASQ

The target of assay [2] is T2, PAX4 (Homo sapiens, UniProt O43316 9-242, F177V).
T2 sequence: T1 sequence with F169V

Assay [3] has as its target T3, PAX4 (Homo sapiens, UniProt O43316 9-242, F177Y).
T3 sequence: T1 sequence with F169Y

Assay [4] has as its target T4, PAX4 (Homo sapiens, UniProt O43316 9-242, R227W).
T4 sequence: T1 sequence with R219W

Assay [5] has as its target VAX1 (Homo sapiens, UniProt Q5SQQ9 86-172).
Assay [6] addresses VAX1 (Homo sapiens, UniProt Q5SQQ9 86-172, T142I).
Assay [7] has as its target VAX1 (Homo sapiens, UniProt Q5SQQ9 86-172, K157R).
Assay [8] has as its target T5, SIX6 (Homo sapiens, UniProt O95475 114-200, L167M).
T5 sequence: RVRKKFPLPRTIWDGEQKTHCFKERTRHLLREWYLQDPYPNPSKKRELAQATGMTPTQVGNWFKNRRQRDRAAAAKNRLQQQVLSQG

The target of assay [9] is T6, SIX6 (Homo sapiens, UniProt O95475 114-200, L143I).
T6 sequence: T5 sequence with L30I, M54L

Assay [10] has as its target T7, SIX6 (Homo sapiens, UniProt O95475 114-200, L143M).
T7 sequence: T5 sequence with L30M, M54L

The target in assay [11] is T8, SIX6 (Homo sapiens, UniProt O95475 114-200, L167V).
T8 sequence: T5 sequence with M54V

For assay [12], the target named is HOXB6 (Homo sapiens, UniProt P17509 132-218, K202E).
Sequence of HOXB6 (Homo sapiens, UniProt P17509 132-218, K202E) (P17509 132-218 K202E): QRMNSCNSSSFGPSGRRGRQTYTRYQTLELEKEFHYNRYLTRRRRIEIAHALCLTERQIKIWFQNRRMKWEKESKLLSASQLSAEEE
The target of assay [13] is HOXD13 (Homo sapiens, UniProt P35453 263-343, T313R).
Sequence of HOXD13 (Homo sapiens, UniProt P35453 263-343, T313R) (P35453 263-343 T313R): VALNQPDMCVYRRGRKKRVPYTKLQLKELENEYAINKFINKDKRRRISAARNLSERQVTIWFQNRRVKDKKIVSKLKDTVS
In assay [14] the target is HOXD13 (Homo sapiens, UniProt P35453 263-343).
Sequence of HOXD13 (Homo sapiens, UniProt P35453 263-343) (P35453 263-343): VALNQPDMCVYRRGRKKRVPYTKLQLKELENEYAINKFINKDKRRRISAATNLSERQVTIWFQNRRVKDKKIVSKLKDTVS
The target in assay [15] is PROP1 (Homo sapiens, UniProt O75360 56-141).
Sequence of PROP1 (Homo sapiens, UniProt O75360 56-141) (O75360 56-141): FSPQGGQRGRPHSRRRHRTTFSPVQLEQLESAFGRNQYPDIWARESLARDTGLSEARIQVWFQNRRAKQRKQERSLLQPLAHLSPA
Assay [16] concerns the target PROP1 (Homo sapiens, UniProt O75360 56-141, R99H).
Assay [17] concerns the target HOXD13 (Homo sapiens, UniProt P35453 263-343, T313A).
Assay [18] deals with HOXC9 (Homo sapiens, UniProt P31274 178-260, R222W).
Sequence of HOXC9 (P31274 178-260 R222W): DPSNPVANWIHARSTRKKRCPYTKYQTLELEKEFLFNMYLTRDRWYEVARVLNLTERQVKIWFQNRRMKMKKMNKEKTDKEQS
The target in assay [19] is PROP1 (Homo sapiens, UniProt O75360 56-141, F88S).
Sequence of PROP1 (Homo sapiens, UniProt O75360 56-141, F88S) (O75360 56-141 F88S): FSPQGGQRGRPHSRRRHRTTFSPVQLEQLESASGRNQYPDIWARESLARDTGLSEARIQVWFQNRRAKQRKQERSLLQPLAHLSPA
The target in assay [20] is T9, NKX2-6 (Homo sapiens, UniProt A6NCS4 118-204, R150C).
T9 sequence: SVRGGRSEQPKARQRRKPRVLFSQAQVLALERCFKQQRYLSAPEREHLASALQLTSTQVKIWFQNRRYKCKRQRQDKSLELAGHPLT

For assay [21], the target named is HOXB6 (Homo sapiens, UniProt P17509 132-218).
Sequence of HOXB6 (Homo sapiens, UniProt P17509 132-218) (P17509 132-218): as the sequence (P17509 132-218 K202E) above, with E71K counted along it
Assay [22] deals with T10, NKX2-4 (Homo sapiens, UniProt Q9H2Z4 175-261).
T10 sequence: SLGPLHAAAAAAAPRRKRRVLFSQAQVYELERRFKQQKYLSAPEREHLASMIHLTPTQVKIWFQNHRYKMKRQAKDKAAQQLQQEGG

For assay [23], the target named is HOXA2 (Homo sapiens, UniProt O43364 129-215, R185T).
Sequence of HOXA2 (Homo sapiens, UniProt O43364 129-215, R185T) (O43364 129-215 R185T): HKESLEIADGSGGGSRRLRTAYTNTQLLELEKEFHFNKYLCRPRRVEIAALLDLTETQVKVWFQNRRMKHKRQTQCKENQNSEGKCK
The target in assay [24] is HOXA2 (Homo sapiens, UniProt O43364 129-215, R185K).
Sequence of HOXA2 (Homo sapiens, UniProt O43364 129-215, R185K) (O43364 129-215 R185K): as the sequence (O43364 129-215 R185T) above, with T57K counted along it
Assay [25] deals with HOXA2 (Homo sapiens, UniProt O43364 129-215, Y150S).
Sequence of HOXA2 (Homo sapiens, UniProt O43364 129-215, Y150S) (O43364 129-215 Y150S): as the sequence (O43364 129-215 R185T) above, with Y22S, T57R counted along it
For assay [26], the target named is HOXA2 (Homo sapiens, UniProt O43364 129-215).
Sequence of HOXA2 (Homo sapiens, UniProt O43364 129-215) (O43364 129-215): as the sequence (O43364 129-215 R185T) above, with T57R counted along it
Assay [27] deals with MSX2 (Homo sapiens, UniProt P35548 130-214).
Sequence of MSX2 (Homo sapiens, UniProt P35548 130-214) (P35548 130-214): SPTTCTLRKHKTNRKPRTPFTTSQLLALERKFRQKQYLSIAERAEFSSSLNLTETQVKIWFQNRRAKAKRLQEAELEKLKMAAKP
Assay [28] has as its target MSX2 (Homo sapiens, UniProt P35548 130-214, F161Y).
The target in assay [29] is T11, SIX6 (Homo sapiens, UniProt O95475 114-200, T139Q).
T11 sequence: T5 sequence with T26Q, M54L

The target of assay [30] is ALX3 (Homo sapiens, UniProt O95076 139-225, N203Q).
Sequence of ALX3 (Homo sapiens, UniProt O95076 139-225, N203Q) (O95076 139-225 N203Q): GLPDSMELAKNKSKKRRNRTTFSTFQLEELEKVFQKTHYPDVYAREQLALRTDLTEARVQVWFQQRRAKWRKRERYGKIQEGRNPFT
Assay [31] addresses ALX3 (Homo sapiens, UniProt O95076 139-225).
Assay [32] concerns the target ALX3 (Homo sapiens, UniProt O95076 139-225, N203S).
Assay [33] deals with T12, NKX2-4 (Homo sapiens, UniProt Q9H2Z4 175-261, R246Q).
T12 sequence: T10 sequence with R72Q

Assay [34] concerns the target ALX1 (Homo sapiens, UniProt Q15699 118-204, L144V).
The target in assay [35] is ALX1 (Homo sapiens, UniProt Q15699 118-204, L144R).
Sequence of ALX1 (Homo sapiens, UniProt Q15699 118-204, L144R) (Q15699 118-204 L144R): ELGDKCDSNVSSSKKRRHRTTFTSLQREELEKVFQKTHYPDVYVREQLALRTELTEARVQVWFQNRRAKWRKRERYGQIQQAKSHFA
Assay [36] concerns the target ALX1 (Homo sapiens, UniProt Q15699 118-204).

Sequence of HOXD13 (Homo sapiens, UniProt P35453 263-343, T313A) (P35453 263-343 T313A): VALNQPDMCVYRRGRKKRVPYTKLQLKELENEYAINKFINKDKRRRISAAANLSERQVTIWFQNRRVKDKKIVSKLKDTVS
Sequence of ALX1 (Homo sapiens, UniProt Q15699 118-204) (Q15699 118-204): as the sequence (Q15699 118-204 L144R) above, with R27L counted along it
Sequence of ALX3 (Homo sapiens, UniProt O95076 139-225, N203S) (O95076 139-225 N203S): as the sequence (O95076 139-225 N203Q) above, with Q65S counted along it
Sequence of VAX1 (Homo sapiens, UniProt Q5SQQ9 86-172, T142I) (Q5SQQ9 86-172 T142I): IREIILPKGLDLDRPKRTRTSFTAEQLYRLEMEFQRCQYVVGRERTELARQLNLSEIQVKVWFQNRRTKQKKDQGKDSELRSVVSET
Sequence of PROP1 (Homo sapiens, UniProt O75360 56-141, R99H) (O75360 56-141 R99H): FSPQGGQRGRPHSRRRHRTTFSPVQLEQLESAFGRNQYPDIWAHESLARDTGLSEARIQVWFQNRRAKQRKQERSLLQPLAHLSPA
Sequence of VAX1 (Homo sapiens, UniProt Q5SQQ9 86-172) (Q5SQQ9 86-172): as the sequence (Q5SQQ9 86-172 T142I) above, with I57T counted along it
Sequence of VAX1 (Homo sapiens, UniProt Q5SQQ9 86-172, K157R) (Q5SQQ9 86-172 K157R): as the sequence (Q5SQQ9 86-172 T142I) above, with I57T, K72R counted along it
Sequence of MSX2 (Homo sapiens, UniProt P35548 130-214, F161Y) (P35548 130-214 F161Y): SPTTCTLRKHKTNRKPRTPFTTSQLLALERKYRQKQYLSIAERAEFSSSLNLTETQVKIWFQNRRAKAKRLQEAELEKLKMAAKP
Sequence of ALX3 (Homo sapiens, UniProt O95076 139-225) (O95076 139-225): as the sequence (O95076 139-225 N203Q) above, with Q65N counted along it
Sequence of ALX1 (Homo sapiens, UniProt Q15699 118-204, L144V) (Q15699 118-204 L144V): as the sequence (Q15699 118-204 L144R) above, with R27V counted along it

For ACTGATGC, the binding signal is 10.6 upbm affinity estimate (log intensity, higher = more binding, comparable within an allelic series) in assay [1]; 9.94 upbm affinity estimate (log intensity, higher = more binding, comparable within an allelic series) in assay [2]; 10 upbm affinity estimate (log intensity, higher = more binding, comparable within an allelic series) in assay [3]; 10 upbm affinity estimate (log intensity, higher = more binding, comparable within an allelic series) in [4].
Turning to AATTGCGA, the binding signal in assay [1] is 10.7 upbm affinity estimate (log intensity, higher = more binding, comparable within an allelic series); in assay [2], 9.91 upbm affinity estimate (log intensity, higher = more binding, comparable within an allelic series); in assay [3], 10 upbm affinity estimate (log intensity, higher = more binding, comparable within an allelic series); in assay [5] it was 9.89 upbm affinity estimate (log intensity, higher = more binding, comparable within an allelic series); in [6] it was 9.67 upbm affinity estimate (log intensity, higher = more binding, comparable within an allelic series); in assay [4], 10.1 upbm affinity estimate (log intensity, higher = more binding, comparable within an allelic series). Further, the binding signal in [7] was 9.62 upbm affinity estimate (log intensity, higher = more binding, comparable within an allelic series).
Regarding GAATTGAA, the binding signal was 10.6 upbm affinity estimate (log intensity, higher = more binding, comparable within an allelic series) in assay [1]; 10.1 upbm affinity estimate (log intensity, higher = more binding, comparable within an allelic series) in [2]; 10.1 upbm affinity estimate (log intensity, higher = more binding, comparable within an allelic series) in [4].
Consider ATATACTC, for which the binding signal in assay [8] was 10.7 upbm affinity estimate (log intensity, higher = more binding, comparable within an allelic series); in assay [9] it was 10.4 upbm affinity estimate (log intensity, higher = more binding, comparable within an allelic series).
On to GGGGTATA, for which the binding signal in [8] was 10.7 upbm affinity estimate (log intensity, higher = more binding, comparable within an allelic series).
In the case of CGGATATC, the binding signal was 10.9 upbm affinity estimate (log intensity, higher = more binding, comparable within an allelic series) in [10] and 10.8 upbm affinity estimate (log intensity, higher = more binding, comparable within an allelic series) in [11].
For AATTTAAT, the binding signal in assay [12] was 9.98 upbm affinity estimate (log intensity, higher = more binding, comparable within an allelic series); in assay [13], 10.4 upbm affinity estimate (log intensity, higher = more binding, comparable within an allelic series); in [14], 11.5 upbm affinity estimate (log intensity, higher = more binding, comparable within an allelic series); in [3], 10.9 upbm affinity estimate (log intensity, higher = more binding, comparable within an allelic series); in assay [15] it was 11.2 upbm affinity estimate (log intensity, higher = more binding, comparable within an allelic series); in assay [16], 10.7 upbm affinity estimate (log intensity, higher = more binding, comparable within an allelic series). Moreover, the binding signal in assay [17] is 11.3 upbm affinity estimate (log intensity, higher = more binding, comparable within an allelic series); in assay [18], 11.1 upbm affinity estimate (log intensity, higher = more binding, comparable within an allelic series); in assay [19] it was 7.76 upbm affinity estimate (log intensity, higher = more binding, comparable within an allelic series).
With ACGGGCCT, the binding signal in [12] was 8.87 upbm affinity estimate (log intensity, higher = more binding, comparable within an allelic series); in assay [20], 9.14 upbm affinity estimate (log intensity, higher = more binding, comparable within an allelic series); in [21], 8.95 upbm affinity estimate (log intensity, higher = more binding, comparable within an allelic series).
As to AGTGCGTG, the binding signal in assay [22] is 11.3 upbm affinity estimate (log intensity, higher = more binding, comparable within an allelic series).
On to GGCCTCCC, for which the binding signal in [12] is 8.93 upbm affinity estimate (log intensity, higher = more binding, comparable within an allelic series); in [13] it was 9.37 upbm affinity estimate (log intensity, higher = more binding, comparable within an allelic series); in assay [14] it was 9.63 upbm affinity estimate (log intensity, higher = more binding, comparable within an allelic series); in assay [17] it was 9.7 upbm affinity estimate (log intensity, higher = more binding, comparable within an allelic series); in [21], 9.02 upbm affinity estimate (log intensity, higher = more binding, comparable within an allelic series).
For AGATATCC, in assay [10], the binding signal was 10.9 upbm affinity estimate (log intensity, higher = more binding, comparable within an allelic series).
As for AGCCTTGC, the binding signal is 9.12 upbm affinity estimate (log intensity, higher = more binding, comparable within an allelic series) in assay [12]; 7.13 upbm affinity estimate (log intensity, higher = more binding, comparable within an allelic series) in assay [23]; 10.3 upbm affinity estimate (log intensity, higher = more binding, comparable within an allelic series) in assay [24]; 10.6 upbm affinity estimate (log intensity, higher = more binding, comparable within an allelic series) in [25]; 7.12 upbm affinity estimate (log intensity, higher = more binding, comparable within an allelic series) in assay [26]; 8.94 upbm affinity estimate (log intensity, higher = more binding, comparable within an allelic series) in assay [21].
For the sequence ATAAAAGC, the binding signal in [12] is 9.53 upbm affinity estimate (log intensity, higher = more binding, comparable within an allelic series); in [27], 10.9 upbm affinity estimate (log intensity, higher = more binding, comparable within an allelic series); in [28], 10.8 upbm affinity estimate (log intensity, higher = more binding, comparable within an allelic series); in [21] it was 10.3 upbm affinity estimate (log intensity, higher = more binding, comparable within an allelic series).
As for ATAGATAC, the binding signal in assay [10] is 10.9 upbm affinity estimate (log intensity, higher = more binding, comparable within an allelic series); in [29], 11.1 upbm affinity estimate (log intensity, higher = more binding, comparable within an allelic series).
For GGTTTTTA, the binding signal in assay [12] is 9.65 upbm affinity estimate (log intensity, higher = more binding, comparable within an allelic series); in assay [21] it was 10.3 upbm affinity estimate (log intensity, higher = more binding, comparable within an allelic series).
For ATCTGATC, the binding signal in assay [10] is 11 upbm affinity estimate (log intensity, higher = more binding, comparable within an allelic series); in [9], 10.4 upbm affinity estimate (log intensity, higher = more binding, comparable within an allelic series).
As for CTCGGCTC, the binding signal in assay [12] is 9.06 upbm affinity estimate (log intensity, higher = more binding, comparable within an allelic series); in [21] it was 8.95 upbm affinity estimate (log intensity, higher = more binding, comparable within an allelic series).
Consider GCCGCCCA, for which the binding signal in [12] was 8.98 upbm affinity estimate (log intensity, higher = more binding, comparable within an allelic series); in assay [21], 8.99 upbm affinity estimate (log intensity, higher = more binding, comparable within an allelic series).
Consider ACTATTGA, for which the binding signal in [12] was 9.51 upbm affinity estimate (log intensity, higher = more binding, comparable within an allelic series); in assay [30], 8.21 upbm affinity estimate (log intensity, higher = more binding, comparable within an allelic series); in assay [31], 9.1 upbm affinity estimate (log intensity, higher = more binding, comparable within an allelic series); in assay [32], 8.3 upbm affinity estimate (log intensity, higher = more binding, comparable within an allelic series); in assay [21] it was 10.1 upbm affinity estimate (log intensity, higher = more binding, comparable within an allelic series).
In the case of AGTGCAGA, the binding signal in assay [22] is 11.4 upbm affinity estimate (log intensity, higher = more binding, comparable within an allelic series); in assay [33], 11.7 upbm affinity estimate (log intensity, higher = more binding, comparable within an allelic series).
Regarding ATAGTATC, the binding signal in assay [10] is 11 upbm affinity estimate (log intensity, higher = more binding, comparable within an allelic series).
With ATATCTAC, the binding signal in assay [10] was 11 upbm affinity estimate (log intensity, higher = more binding, comparable within an allelic series).
For the sequence GACCGAGC, the binding signal is 8.96 upbm affinity estimate (log intensity, higher = more binding, comparable within an allelic series) in assay [12]; 6.39 upbm affinity estimate (log intensity, higher = more binding, comparable within an allelic series) in [34]; 6.24 upbm affinity estimate (log intensity, higher = more binding, comparable within an allelic series) in assay [35]; 6.33 upbm affinity estimate (log intensity, higher = more binding, comparable within an allelic series) in assay [36]; 8.92 upbm affinity estimate (log intensity, higher = more binding, comparable within an allelic series) in assay [21].
As for CAGCAGGG, the binding signal in assay [12] is 9.1 upbm affinity estimate (log intensity, higher = more binding, comparable within an allelic series); in assay [23], 7.49 upbm affinity estimate (log intensity, higher = more binding, comparable within an allelic series); in assay [24], 10.3 upbm affinity estimate (log intensity, higher = more binding, comparable within an allelic series); in assay [25], 10.3 upbm affinity estimate (log intensity, higher = more binding, comparable within an allelic series); in [26], 7.08 upbm affinity estimate (log intensity, higher = more binding, comparable within an allelic series); in assay [21], 9.13 upbm affinity estimate (log intensity, higher = more binding, comparable within an allelic series).
